Compound activity: PubChem, National Center for Advancing Translational Sciences (NCATS)
This is a sample that favours compounds with a hit; in the whole collection about 8.6% have one here.
LASV entry inh: inhibitors of Lassa virus binding or entry into cells; Potency, µM (series often up to 49.2 µM), actives largely listed as inhibitors; Lassa virus pseudotyped entry inhibition, cell-based qHTS; 18,000 tested, 4.1% active; AID 720533
MARV entry inh: Marburg virus entry inhibition; Marburg virus pseudotype entry/binding inhibition, cell-based; Potency, µM (titrated, usually from 49.2 µM), most hits filed as inhibitors; 18,000 tested, 6.5% active
Hits are given with their value; . = inactive; ? = inconclusive; / = no result given; ! = not active in a repeat; [ ] = another dose, or the depositor's remark. Calls follow the shape of the full dose curve; tested in HEK293 cells.

SMILES	LASV entry inh	MARV entry inh
CN(CCc1ccc(Cl)c(Cl)c1)[C@H]1CCCC[C@H]1N1CCCC1	17.8µM	6.31µM
Nc1ccc(Cl)cc1	?	.
CC(C)=CCN1C(=O)[C@]2(O[C@H](COc3ccccc3)CC3=C2CCC3)c2ccccc21	.[8.59 µM]	.[8.59 µM]
C=C(CCN1C=C(C(=O)OCC)C(c2ccccc2)NC1=O)c1ccc(Cl)cc1 (centres undefined)	.[8.59 µM]	.[8.59 µM]
CC1=C(/C=C/C(C)=C/C=C/C(C)=C/C(=O)Nc2ccc(O)cc2)C(C)(C)CCC1	7.1µM!	?
O=[S+]1([O-])C[C@@H](N2CC[C@@H](O)C2)[C@@H](COCc2ccccc2)N1	.	.
C=C(CCN1C=C(C(=O)OCC)C(c2ccccc2)NC1=O)c1ccccc1 (centres undefined)	.[8.59 µM]	?
COc1ccc(O[C@H]2C=C[C@@H](c3ccccc3)O[C@H]2CON=C2[C@H]3CCn4c(=O)n(-c5ccccc5)c(=O)n4[C@@H]3[C@H](O)[C@@H]3O[C@H]23)cc1	.[8.59 µM]	.[8.59 µM]
CCn1c(-c2nonc2N)nc2c(C#CC(C)(C)O)nc(OCC(N)c3ccccc3)cc21 (centres undefined)	/	3.1µM
CCCCC(C=O)NC(=O)C(CC(C)C)NC(=O)OCc1ccccc1 (centres undefined)	.	?
OCc1c[nH]c2ccccc12	31.6µM!	31.6µM!
C[C@]12CCC3C(CC[C@]4(O)C[C@@H](O)CC[C@]34C=O)[C@@]1(O)CC[C@@H]2C1=CC(=O)OC1 (some centres undefined)	1µM	?
C[C@@H]1CNCCN1S(=O)(=O)c1cccc2cnccc12	.	.
C=C1C2CC[C@@]3(C)C(c4ccoc4)OC(=O)C[C@@]13OC1CC(=O)C(C)(C)C(CC(=O)OC)[C@]12C (some centres undefined)	.	.
CCC1CN2CCC1CC2C(O)c1ccnc2ccc(OC)cc12 (centres undefined)	?	20µM
COC(=O)C1(C(=O)OC)C/C=C\C/C=C\c2ccccc2[C@@H]1C[N+](=O)[O-]	.	.
C=C(C)C[C@@]1(c2ccccc2)Oc2ccccc2C2=NCCN=C21	.[8.59 µM]	.[8.59 µM]
CN(C)Cc1c[nH]c2ccccc12	.	.
O=C(Nc1ccc(C(=O)Nc2ccc(C(=O)Nc3ccc(S(=O)(=O)O)c4cc(S(=O)(=O)O)cc(S(=O)(=O)O)c34)cc2)cc1)Nc1ccc(C(=O)Nc2ccc(C(=O)Nc3ccc(S(=O)(=O)O)c4cc(S(=O)(=O)O)cc(S(=O)(=O)O)c34)cc2)cc1	.	3.98µM
CC(=O)N[C@H]1C(O[C@@H]2O[C@H](C[C@@H](O)[C@H]3O[C@@H](N4CCC(=O)NC4=O)[C@H](O)[C@@H]3O)[C@H](O)[C@H](O)[C@H]2NC(=O)/C=C/CCCCCCCCCCC(C)C)OC(CO)[C@@H](O)[C@@H]1O (some centres undefined)	?	4.47µM
COc1ccc2c(c1)[C@@]1(OCCC=C[C@@H]1C)C(=O)N2CC1CC1	.[8.59 µM]	.[8.59 µM]
COc1c2c(c(CC=C(C)C)c3oc(=O)c(-c4ccc(O)cc4)c(O)c13)OC(C)(C)C=C2	.	.
FC(F)(F)c1ccc(-c2nc(-c3ccccc3)oc2NCc2ccccc2)cc1	?	.[8.59 µM]
CN1C=CC(=O)[C@@H](O)[C@@H]1c1ccccc1Br	.	.
NC(N)=NN=C(/C=C/c1ccc([N+](=O)[O-])o1)/C=C/c1ccc([N+](=O)[O-])o1	6.31µM	14.1µM
SMILES	LASV entry inh	MARV entry inh
COc1cc2ncnc(Nc3ccc(Cl)cc3F)c2cc1OC	.	.
COC(=O)C1=C(C(=O)OC)[C@@H]2N(C)c3ccccc3[C@@]23C[C@@H](CO)N(C(=O)NC2CCCC2)C3=N1	.[8.59 µM]	?
CC#CCN1c2ccccc2[C@]23CCC(=O)N(Cc4ccco4)C2=NC(C(=O)OC)=C(C(=O)OC)[C@H]13	.[8.59 µM]	?
CC(=O)OC[C@H]1O[C@@H](ON=CC[C@@H]2C=C[C@@H](OC(C)=O)[C@@H](COC(C)=O)O2)[C@@H](OC(C)=O)[C@@H](OC(C)=O)[C@@H]1OC(C)=O	.[8.59 µM]	.[8.59 µM]
COCCN1C(=O)NC(CCc2ccccc2)C(C(C)=O)=C1C (centres undefined)	.[8.59 µM]	.[8.59 µM]
COc1cccc2c1C(=O)c1c(O)c3c(c(O)c1C2=O)C[C@@](O)(C(=O)CO)C[C@@H]3O[C@H]1C[C@H](N)[C@H](O[C@@H]2CCCCO2)[C@H](C)O1	1.12µM	1.25µM
CN1CCCN(C(c2ccccc2)c2ccc(Cl)cc2)CC1 (centres undefined)	22µM	7.1µM
CC1(C)OC2CC(=O)OCC23C1CC(=O)C1(C)C3CC[C@@]2(C)[C@H](c3ccoc3)OC(=O)C3OC312 (some centres undefined)	.	.
CCC1=CC2CN3CCc4c([nH]c5ccccc45)[C@@](C(=O)OC)(C2)[C@@H]13	?	7.94µM
CN1C(CC(=O)c2ccccc2)CCCC1CC(O)c1ccccc1 (centres undefined)	.	?
COC(=O)C1=C(C)N(Cc2ccccc2)C(=O)NC1c1ccco1 (centres undefined)	.[8.59 µM]	.[8.59 µM]
CC(=O)[C@@]1(O)CC[C@H]2[C@@H]3CCC4=CC(=O)CC[C@]4(C)[C@H]3CC[C@@]21C	.	.
COc1ccc(-c2nc(-c3ccccc3)oc2NC(C)c2ccccc2)cc1 (centres undefined)	.[8.59 µM]	.[8.59 µM]
CCCOC(=O)c1ccc(O)cc1	.	.
N=c1ccn2c(n1)OCC1C2O[C@@H](O)[C@H]1O (some centres undefined)	?	14.1µM
COc1cc(NCc2ccc3nc(N)nc(N)c3c2C)cc(OC)c1OC	?	4.5µM
C[C@H]1CCCC=CC2C[C@H](O)C[C@@H]2[C@H](O)C=CC(=O)O1 (some centres undefined)	?	35µM
OCCOCCN1CCN(Cc2cccc(Oc3ccccc3)c2)CC1	.	.
C=CCN1c2ccccc2[C@]23CCC(=O)N(CCOC)C2=NC(C(=O)OC)=C(C(=O)OC)[C@H]13	.[8.59 µM]	.[8.59 µM]
O=C(NCC1(N2CCCCC2)CCCCC1)c1ccc(-n2cc(NC(=O)c3cccnc3)cn2)cc1	.	3.98µM
COc1cccc(-c2cc(=O)c3cc(NC(=O)c4ccc(Cl)cc4)ccc3[nH]2)c1	.	?
Cc1cc(C(=O)NCc2nnc3n2CCN(Cc2ccc(C)c(C)c2)CC3)c(C)o1	.	.
COc1cc(N2CCN(C(C)C)CC2)ccc1Nc1nc(Nc2cccc(F)c2C(=O)O)c2cc[nH]c2n1	.	.
O=C(Nc1cccc(C(=O)Nc2ccc(S(=O)(=O)O)c3cc(S(=O)(=O)O)cc(S(=O)(=O)O)c23)c1)Nc1cccc(C(=O)Nc2ccc(S(=O)(=O)O)c3cc(S(=O)(=O)O)cc(S(=O)(=O)O)c23)c1	.	32µM!
COc1cccc2c1C(=O)c1c(O)c3c(c(O)c1C2=O)C[C@@](O)(C(C)=O)C[C@@H]3O[C@H]1C[C@H](N)[C@H](O)[C@H](C)O1	35.5µM!	?
